# In PubChem BioAssay AID430 (Sanford-Burnham Center for Chemical Genomics, 2006):
# Among all 63,000 compounds or so, about 1,100 (1.7%) were called active. Rule as the data show it: active = cytotoxicity above about 50%; inactive = the rest. For the sample, actives were picked, then their nearest neighbours and some compounds at random. Results with a measured potency or affinity are listed apart.
# Experiment: cytotoxicity in HPDE-C7 cells, cell-based, fluorescence, HTS (AID 430);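 also: cells exposed to compound for 48 hours before viability readout; 0% = vehicle and 100% = reference cytotoxic drug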
# Details: HPDE-C7 pancreatic duct cells viability, at 10 µM, hits give high values
row,Structure (SMILES),cytotoxicity
1,CSc1cccc(NC(=O)CN(C2CCCCC2)S(C)(=O)=O)c1,-17.9% (inactive)
2,COCCN1CSC(=S)N(Cc2ccco2)C1,50.6% (active)
3,COC(=O)CC1=NC(=O)CS1,0.6% (inactive)
4,CCCCOc1cc(C)nc(NCc2ccccc2)n1,-30.8% (inactive)
5,Cc1ccc(S(=O)(=O)Nc2ccc3nc(N)sc3c2)cc1,-16.3% (inactive)
6,c1nc(NCCN2CCOCC2)c2sc3nc(N4CCOCC4)c4c(c3c2n1)CCC4,16.6% (inactive)
7,CCC(=O)Nc1nc2c(OC)ccc(C)c2s1,4% (inactive)
8,N#Cc1c(NC(=O)c2cc(C3CC3)on2)sc2c1CCC2,65.1% (active)
9,Cc1cc(N2C(=O)C3C4C=CC(C4)C3C2=O)no1 (stereo unspecified),-1% (inactive)
10,Cc1nnc(SCc2ccc(F)cc2)s1,105% (active)
11,CN(CCNC(=O)Cn1c(=O)sc2ccccc21)Cc1ccccc1,10.4% (inactive)
12,Cc1cc(=O)oc2c(N)c(O)ccc12,3.2% (inactive)
13,Cc1cccc(NS(=O)(=O)c2cccs2)n1,-0.9% (inactive)
14,COc1ccc(Cc2nc(-c3ccc(NC(=O)c4cccnc4)cc3)no2)cc1,27.4% (inactive)
15,COc1ccccc1NC(=O)C1(C)Cc2ccccc2C(=O)O1 (stereo unspecified),10.1% (inactive)
16,COc1cc(-c2nc3cnccn3c2Nc2ccccc2)ccc1O,22.1% (inactive)
17,O=C(CSc1nc2ccccc2s1)Nc1ncccn1,-3.2% (inactive)
18,O=c1[nH]nc(Sc2ncnc3sccc23)n1CCc1ccccc1,51.5% (active)
19,CN(C(=O)c1cccc(C#N)c1)c1nnc(-c2ccccn2)s1,-2% (inactive)
20,NC1=NC(c2ccc(F)cc2)n2c(nc3ccccc32)N1 (stereo unspecified),-3.6% (inactive)
21,CC(=O)Nc1ccc(NS(=O)(=O)c2ccc(Cl)c(C(=O)O)c2)cc1,0.9% (inactive)
22,Cc1ccc(CN2CCN(C(=O)C3CCCO3)CC2)cc1 (stereo unspecified),-27.2% (inactive)
23,O=C(OC1CCOC1=O)c1ccc(S(=O)(=O)N2CCCCCC2)cc1 (stereo unspecified),-10.6% (inactive)
24,Cc1ccc(N2CCN(c3ccc(C)cc3)C2c2ccncc2)cc1,-18.2% (inactive)

row,Structure (SMILES),cytotoxicity
1,CCN(C(=O)CSc1nnc(Cn2nnc3ccccc32)o1)c1nc(-c2ccccc2)cs1,-7.6% (inactive)
2,CCc1nc(N2CCCC2)c(C#N)c2c1CCCC2,-1.4% (inactive)
3,CCN(CCCNC(=O)C1CCN(S(=O)(=O)CC)CC1)c1ccccc1,-4% (inactive)
4,CCOC(=O)CN1C(=O)C(O)=C(C(C)=O)C1c1ccccc1 (stereo unspecified),-3.4% (inactive)
5,c1ccc(C(CN2CCOCC2)c2ccccc2)cc1,-12% (inactive)
6,COc1ccccc1-n1cnc2cc(NCc3ccco3)ccc21,63.6% (active)
7,Cc1cc(C)c2c(CN3CCN(C/C=C/c4ccccc4)CC3)cc(=O)oc2c1,69.9% (active)
8,Cc1cccc(N(Cc2nnc3n2CCCCC3)C(=O)Nc2ccccc2)c1,-21.7% (inactive)
9,O=C(CC(SCCO)c1ccc2c(c1)OCO2)c1ccco1 (stereo unspecified),1.4% (inactive)
10,Cc1ccc(-n2c(=O)cc(N3CC(C)CC(C)C3)[nH]c2=O)cc1 (stereo unspecified),-15.2% (inactive)
11,O=C(NCCN1CCOCC1)c1ccc(-c2ccccc2)cc1,2.5% (inactive)
12,O=C(Nc1nc2c(s1)CCCC2)c1cc2n(n1)C(C(F)(F)F)CC(C1CC1)N2 (stereo unspecified),45.6% (inactive)
13,COc1ccc(C(=O)N(CN2CCCC2=O)c2nccs2)cc1OC,6.2% (inactive)
14,CC(=O)N1CCN(Cc2cc(=O)n3cc(Cl)c(C)c(Cl)c3n2)CC1,-7.9% (inactive)
15,COc1ccc2nc(NCc3ccccc3)[nH]c2c1,39.1% (inactive)
16,c1ccc(C2=Nn3c(nnc3-c3cc(-c4ccccc4)n[nH]3)SC2)cc1,5.2% (inactive)
17,CC(=O)Nc1cc(C(=O)N2CCOCC2)ccc1S(=O)(=O)c1ccc(C)cc1,-15.2% (inactive)
18,CCCc1nc(SCC(=O)N2CCN(c3ccccc3)CC2)c2c(=O)n(C)c(=O)n(C)c2n1,0% (inactive)
19,CCOc1cccc(C(=O)Nc2cccc(-c3nc4ncccc4o3)c2C)c1,4.2% (inactive)
20,Cc1c(C(=O)Nc2ccccc2Cl)oc2ccc(S(=O)(=O)N3CCC4(CC3)OCCO4)cc12,22.3% (inactive)
21,CSCc1nnc(NC(=O)c2ccc(S(=O)(=O)N(CC(C)C)CC(C)C)cc2)o1,62.4% (active)
22,CCCSc1nnc(Sc2nnnn2-c2ccccc2)s1,81% (active)
23,COc1ccccc1NC(=O)C(O)C(O)C(=O)Nc1ccccc1OC (stereo unspecified),6.7% (inactive)
24,CCc1c(C)nc2ncnn2c1N1CCC(C(=O)Nc2cccc(C(C)=O)c2)CC1,-7.9% (inactive)

row,Structure (SMILES),cytotoxicity
1,CN(C)C(=O)c1nc(C#N)c(N(C)C)o1,8.3% (inactive)
2,CC(C)c1nnc(NC(=O)c2c(O)c3cccc4c3n(c2=O)CCC4)s1,46.3% (inactive)
3,COCCCNC(=O)c1c(N)n(/N=C/c2ccccn2)c2nc3ccccc3nc12,22% (inactive)
4,Cc1nc(Nc2nc(-c3ccccc3)cc(=O)[nH]2)nc2ccccc12,52.3% (active)
5,COC(=O)C(C(=O)OC)C(C(C)C)C(C(=O)OC)C(=O)OC,5.9% (inactive)
6,CCn1c(C2CC(=O)N(Cc3ccccc3)C2)nc2ccccc21 (stereo unspecified),-14.7% (inactive)
7,CCOC(=O)c1sc(NC(=O)CSc2nnc(-c3ccco3)n2CC)c(C(=O)OCC)c1C,31.5% (inactive)
8,Cc1noc(C)c1S(=O)(=O)Nc1ccc(C(=O)N2CCN(c3ccc(Cl)cc3)CC2)cc1,-12.9% (inactive)
9,Cc1ccc(NC(=O)N2CCC(C(=O)NCCC3=CCCCC3)CC2)cc1,-6.2% (inactive)
10,Cc1ccccc1N=C1NC(=O)CS1,-24.1% (inactive)
11,O=C(CCN1CCc2ccccc21)c1ccc2c(c1)OCCO2,1.9% (inactive)
12,Cc1cc(C(=O)NCCCN2CCN(C3CCCCC3)CC2)n(-c2ccccc2)n1,1.4% (inactive)
13,COc1ccc(C(CNC(=O)Cn2[nH]c(=O)c3ccccc3c2=O)N2CCCC2)cc1 (stereo unspecified),1.8% (inactive)
14,C=CCn1c(SCC(=O)NC2CCCCC2)nnc1-c1sc(N)nc1C,-10% (inactive)
15,O=C(CSCc1ccco1)c1cccs1,-7.2% (inactive)
16,COc1ccc(N2C(=O)CC(N3CCN(c4nc5ccccc5s4)CC3)C2=O)cc1 (stereo unspecified),7.5% (inactive)
17,CCOC(=O)c1[nH]c(C)c(C(=O)Nc2cccc(Cl)c2C)c1C,43.9% (inactive)
18,CCn1c(SCC(=O)Nc2ccc3c(c2)c2ccccc2n3CC)nnc1-c1ccco1,49% (inactive)
19,COc1ccc(OC)c(N/C(=N\c2nc(C)cc(C)n2)NC(=O)c2ccco2)c1,-5.6% (inactive)
20,CC(=O)[C@@H]1[C@@H]2C(=O)N(Cc3ccccc3)C(=O)[C@@H]2C2c3ccccc3C=CN21 (stereo partly specified),3.9% (inactive)
21,CCc1nnc(NC(=O)CSc2nc3c(cc2C#N)CCCC3)s1,-1.1% (inactive)
22,COCCOC(=O)C1=C(C)NC(=O)NC1c1ccc(OC(=O)c2ccco2)c(OC)c1 (stereo unspecified),-1.8% (inactive)
23,COc1ccccc1OCCCCNCCO,-0.7% (inactive)
24,CCCCN1Cc2cc(C(=O)c3cc(F)ccc3O)cnc2NC1=O,6.2% (inactive)

row,Structure (SMILES),cytotoxicity
1,Cc1ccc2[nH]c3c(c2c1)CN(C(=O)CN1CCCc2ccccc21)CC3,55.8% (active)
2,CC1=C(C(=O)Nc2ccccc2)C(c2ccco2)C(C#N)=C(SCc2ccccc2)N1 (stereo unspecified),63.1% (active)
3,CC(C)Oc1ccccc1C1CC(=O)Nc2cc3c(cc21)OCCO3 (stereo unspecified),56.4% (active)
4,O=C(NCc1cccnc1)c1ccc(COc2ccccc2Br)o1,13.1% (inactive)
5,Cc1c(C(=O)OC2CCCC2)[nH]c2c1C(=O)CC(c1ccco1)C2 (stereo unspecified),79.3% (active)
6,CS(=O)(=O)N1CCc2cc(-c3csc(NC(=O)Cc4cccs4)n3)ccc21,-7.8% (inactive)
7,Cc1nc2ccccc2c(=O)n1/N=C/c1ccc(O)cc1,33.8% (inactive)
8,CCOC(=O)CSC1=C(C#N)C(c2ccco2)C(C(=O)OCc2ccccc2)=C(C)N1 (stereo unspecified),58.8% (active)
9,COC(=O)CCCCCNc1ccc(C(=O)OC)cc1N,-12.1% (inactive)
10,O=C(c1cccs1)N1CCN(S(=O)(=O)N2CCOCC2)CC1,-21.3% (inactive)
11,NC1(N)OC(CN2C(=O)c3ccccc3C2=O)CS1 (stereo unspecified),-15% (inactive)
12,CCN1CCN(c2ncnc3c2cnn3-c2ccc(C)cc2C)CC1,-8.1% (inactive)
13,COC(=O)c1c(N)sc(C(C)=O)c1C,-7.8% (inactive)
14,c1ccc(-c2cc(-c3nc(-c4cccnc4)no3)c3ccccc3n2)cc1,-11.7% (inactive)
15,CCN1CCN(c2ncc3c(n2)CC(c2cc(OC)c(OC)c(OC)c2)CC3=O)CC1 (stereo unspecified),58.9% (active)
16,Cc1cc(N2C(=O)C(=O)/C(=C(/O)c3ccc(Cl)cc3)C2c2cccc(Br)c2)no1 (stereo unspecified),56.2% (active)
17,O=C(c1ccc(S(=O)(=O)N2CCC(c3nc4ccccc4s3)CC2)cc1)N1CCOCC1,1.1% (inactive)
18,O=C(COC(=O)c1n[nH]c2ccccc12)NC(=O)NCc1ccco1,-1.6% (inactive)
19,COc1cccc(OCc2nc3ccccc3[nH]2)c1,-1.9% (inactive)
20,O=S(=O)(NCCC1=CCCCC1)c1cccc2nsnc12,-4.7% (inactive)
21,O=C1c2ccccc2C(=O)N1Cc1ccco1,-1.5% (inactive)
22,COc1ccc(S(=O)(=O)n2cnc3cc(C)c(C)cc32)cc1C,20.4% (inactive)
23,COc1cccc(C2=CC(c3cccc(OC)c3OC)n3nnnc3N2)c1 (stereo unspecified),71.4% (active)
24,Cc1cc2nc(NC3=NCN(Cc4ccc5c(c4)OCO5)CN3)nc(C)c2cc1C,93.4% (active)
